SMILES strings stand for the structures. ± gives the uncertainty stated by the source.

This experiment concerns Caenorhabditis elegans N2 (wild type). Put plainly: animals with crystals or spheres in anterior pharynx; higher = more object (crystal/sphere) accumulation. The note with it: 30 µM; 48 h; genotype: wild type N2; stage: L1 start. On the procedure:
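Synchronized wild-type (N2) C. elegans L1 larvae (50 per well) were incubated in liquid NGM with E. coli HB101 and 30 uM of each wactive for 48 h. Live worms were scored by DIC and polarized-light microscopy for birefringent crystals or non-birefringent spheres in the anterior pharynx. At least 3 biological replicates were run with at least 20 worms each; the value is the mean % of animals carrying objects.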
In turn, `c1csc(-c2cnc3ccccc3n2)c1` [wact-21] returned an animals of 0%.
The figure for `COc1ccc(C=Cc2ccccn2)cc1` [wact-622] is 0%.
Consider `CCC1CCC(N2CCN(c3ccc([N+](=O)[O-])cc3)CC2)CC1` (stereo not drawn) [wact-6], for which the animals turned out to be 3.24 ± 3%.
As for `Cc1ccc(-c2cnc(-c3ccncc3)o2)cc1` [wact-23], the animals was 0%.
Under `O=C(NCCCCc1ccccc1)c1ccccc1F` [wact-400] stands 0%; under `Cc1ccccc1C(=O)NCCc1ccccc1` [wact-406], 0%; under `CCCc1nc(-c2ccc(-c3ccc(F)cc3)cc2)no1` [wact-390], 88.33 ± 0.88%.
The figure for `O=[N+]([O-])c1ccc(-n2ccc3ccccc32)cc1` [wact-213] is 40.3 ± 22%.
In turn, `O=[N+]([O-])c1ccc(N2CCN(CC3CCCCC3)CC2)cc1` [wact-45] had an animals of 0%.
The figure for `CCSc1nnc(-c2ccc(Cl)cc2Cl)o1` [wact-4] is 0%; for `c1ccc(-c2noc(-c3cccs3)n2)cc1` [wact-7] it is 0%.
Molecule `O=[N+]([O-])c1ccc(N2CCN(CC3CC4C=CC3C4)CC2)cc1` (stereo not drawn) [wact-46] yielded an animals of 0%.
As to `Clc1ccc(-c2cn3ccsc3n2)cc1` [wact-1], the animals worked out at 0%.
Under `c1ccc(CSc2nnc(-c3ccccc3)o2)cc1` [wact-38] stands 95.5 ± 3%.
In the case of `COc1ccccc1CNC(=O)c1ccccc1I` [wact-402], the animals was 0%.
Turning to `O=C1CC(N2CCN(c3ccc([N+](=O)[O-])cc3)CC2)C(=O)N1c1ccccc1F` (stereo not drawn) [wact-56], the animals was 0%.
Turning to `O=[N+]([O-])c1ccc(N2CCN(CC3CC=CCC3)CC2)cc1` (stereo not drawn) [wact-47], the animals amounted to 0%.
`O=C(c1ccc(Br)cc1)N1CCN(c2ccc([N+](=O)[O-])cc2)CC1` [wact-381] returned an animals of 99.5 ± 0.5%.
For `Brc1ccc(-c2nnc(-c3ccccc3)o2)cc1` [wact-425], the animals was 34.5 ± 9.2%.
In turn, `Ic1cccc(-c2nnc(-c3ccccc3)o2)c1` [wact-51] registered an animals of 51.5 ± 14%.
Under `O=[N+]([O-])c1ccc(CSc2ccc(Cl)cc2)cc1` [wact-3] stands 52.6 ± 13%; under `O=C(Nc1cccc(Cl)c1)N1CCN(c2ccc([N+](=O)[O-])cc2)CC1` [wact-31], 0%; under `c1ccc2nc(-c3nc4ccccc4o3)ccc2c1` [wact-40], 12.5 ± 2.8%.
Molecule `CCOc1ccc(-c2cnc3ccccc3n2)cc1` [wact-24] came in with an animals of 69.5 ± 6.4%.
`O=C(Nc1ccc(I)cc1)c1ccco1` [wact-27] returned an animals of 10 ± 8.3%.
Under `Fc1ccc(-c2cn3ccsc3n2)cc1` [wact-433] stands 0%; under `O=C(Nc1ccc(-c2nc3ccccc3s2)cc1)c1ccccc1F` [wact-415], 100%.
The figure for `C=CCSc1nnc(-c2ccc(Cl)cc2Cl)o1` [wact-5] is 0%.

The record behind these values is the supplement of paper PMC6718421.
